From PubChem BioAssay (NCI) come the findings set out here.

A short description of assay [1]: NCI Yeast Anticancer Drug Screen. Data for the rad50 strain (AID 155).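 Further: 0% = growth of vehicle-only cultures of the same strain.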 The note with it: S. cerevisiae rad50 strain growth inhibition; at 50.0 µM; stronger effect = higher value. The procedure, abridged:
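Vehicle-treated cultures provide the reference for the growth inhibition reported for compound-exposed, repair-deficient yeast.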

Assay [2] can be described thus: NCI Yeast Anticancer Drug Screen. Data for the mec2-1 strain (AID 157). The note with it: S. cerevisiae mec2-1 strain, at 50.0 µM, stronger effect = higher value. A digest of the protocol:
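mec2-1 yeast strain, carrying an alteration in DNA damage repair or cell cycle control, was exposed to compounds; growth inhibition was measured relative to vehicle-treated controls.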

Assay [3] is described as follows: NCI Yeast Anticancer Drug Screen. Data for the sgs1 mgt1 strain (AID 161).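 Further: 0% = growth of cultures given vehicle only.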 Particulars: S. cerevisiae sgs1 mgt1 strain, at 50.0 µM, stronger effect = higher value. The procedure, abridged: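 This yeast growth screen uses a strain with defined DNA-repair lesions; compound-treated growth is compared with vehicle-treated growth.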
A short description of assay [4]: NCI Yeast Anticancer Drug Screen. Data for the cln2 rad14 strain (AID 165).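 Further: 0% = growth equal to vehicle treated cultures.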 Particulars: S. cerevisiae cln2 rad14 strain, at 50.0 µM, stronger effect = higher value. The procedure, abridged: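 Yeast carrying cln2 and rad14 alterations (cell cycle control and DNA damage repair) were exposed to compounds. Growth inhibition was measured against vehicle-treated controls.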
Assay [5] is described as follows: NCI Yeast Anticancer Drug Screen. Data for the bub3 strain (AID 167). The note with it: S. cerevisiae bub3 mutant strain, at 50.0 µM, stronger effect = higher value. A digest of the protocol: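 Mutant yeast screening strain plus compound; vehicle-treated cultures serve as the 0% inhibition reference.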
Assay [6] is described as follows: NCI Yeast Anticancer Drug Screen. Data for the mlh1 rad18 strain (AID 175). Particulars: S. cerevisiae mlh1 rad18 strain growth inhibition; at 50.0 µM; stronger effect = higher value. A digest of the protocol:
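Growth inhibition of the yeast strain was measured after compound exposure and expressed relative to vehicle-treated controls. The strain carries defined defects in DNA damage repair.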

Compounds without any hit were thinned out: in the full panel of roughly 79,000, 15% have a hit. Unmarked numbers belong to inactive results. Active and inactive are the calls of the source. No stated cut-off is given here; in the data, active means growth inhibition above about 70%; inactive means the rest.

Turning to `CN(C)Cc1[nH]c(=O)[nH]c(=O)c1O`, the growth inhibition in assay [1] was -9.05%; in assay [2], -8.75%; in assay [3], -11.9%; in assay [4] it was -38.8%; in assay [5], -21.5%; in assay [6] it was -45.3%.

Turning to `C[N+]1(C)CCN(S(=O)(=O)c2ccccc2)c2ccccc21`, the growth inhibition is -10.1% in assay [1]; -13.4% in assay [2]; -4.35% in assay [3]; -7.95% in assay [4]; -19.6% in assay [5]; -18.4% in assay [6].

In the case of `CCOC1(c2ccccc2)c2ccccc2C(C)(C)c2ccccc21`, the growth inhibition in assay [1] was 0.8%; in assay [2], 12.3%; in assay [3] it was 42%; in assay [4], 4.2%; in assay [5] it was 14.9%; in assay [6], -5.2%.

On to `CCOC(=O)c1c(Nc2ccccc2O)oc2ccccc12`, for which the growth inhibition was -0.4% in assay [1]; 3.1% in assay [2]; 6.95% in assay [3]; 17.6% in assay [4]; 6.45% in assay [5]; 11.9% in assay [6].

Turning to `CCOC(=O)COc1cc2c(cc1C(C)c1ccc(OCc3ccccc3)c(OC)c1)OCO2` (centres undefined), the growth inhibition in assay [1] was -0.95%; in assay [2], -7.55%; in assay [3], -9.7%; in assay [4], 10.6%; in assay [5], -7.4%; in assay [6], -6.3%.

In the case of `NC(=O)C1CCCN(C2OC(COP(=O)(O)OP(=O)(O)OCC3OC(n4cnc5c(N)ncnc54)C(OP(=O)(O)O)C3O)C(O)C2O)C1` (centres undefined), the growth inhibition in assay [1] is 5.85%; in assay [2], -15.1%; in assay [3] it was 15.2%; in assay [4] it was 1.5%; in assay [5], 16.3%; in assay [6] it was -0.9%.

As for `O=[N+]([O-])/C(Cl)=C(/C(Cl)=C(Cl)Cl)N1CCOCC1`, the growth inhibition in assay [1] was 5.55%; in assay [2], 4.8%; in assay [3] it was 44%; in assay [4], 6.35%; in assay [5] it was 23.9%; in assay [6], 11.7%.

As for `Cc1cccc(-c2cc(=O)c3cccnc3[nH]2)c1`, the growth inhibition in assay [1] is 2.05%; in assay [2], -1.45%; in assay [3], 9.35%; in assay [4], 4.05%; in assay [5] it was -13%; in assay [6], 1.25%.

As for `O=C(C(=O)c1cccc(Cl)c1)c1ccccc1`, the growth inhibition is 21.4% in assay [1]; 24.6% in assay [2]; 5% in assay [3]; 2.85% in assay [4]; -15.2% in assay [5]; -5.45% in assay [6].

In the case of `CC1=CC2(C)OC3C(=O)N(c4ccc(Cl)cc4)C(=O)C3C2N=C1` (centres undefined), the growth inhibition is -7.65% in assay [1]; -22.9% in assay [2]; -24% in assay [3]; 9.6% in assay [4]; -20.1% in assay [5]; -3.35% in assay [6].

On to `Nc1ccn[nH]1`, for which the growth inhibition in assay [1] was 5.1%; in assay [2], -0.05%; in assay [3], 0.8%; in assay [4] it was -2.25%; in assay [5], 18.1%; in assay [6], 1.35%.

Take `CC(=N\N=C(c1ccccc1)c1ccccc1)/C(C)=N/N=C(c1ccccc1)c1ccccc1`: the growth inhibition was -22.1% in assay [1]; -8.15% in assay [2]; -13.8% in assay [3]; -9% in assay [4]; -1.15% in assay [5]; -17.8% in assay [6].

In the case of `COc1cc(N(CCC#N)CCC#N)ccc1/C(N=Nc1ccccc1)=N/NC(=O)c1cc(Br)ccc1O`, the growth inhibition was 31.4% in assay [1]; 37.1% in assay [2]; 44.2% in assay [3]; 3.3% in assay [4]; 35.9% in assay [5]; 21.4% in assay [6].

For the molecule `CC1=N/C(=C\c2cccs2)C(=O)O1`, the growth inhibition in assay [1] is 26.6%; in assay [2], 30.5%; in assay [3], 28.1%; in assay [4] it was 20.5%; in assay [5], 22.9%; in assay [6], 28.9%.

With `O=P(O)(OCC(Br)CBr)OCC(Br)CBr` (centres undefined), the growth inhibition in assay [1] is -12.4%; in assay [2], -7.05%; in assay [3], 11.2%; in assay [4], -45%; in assay [5], 1.75%; in assay [6] it was 23.8%.

In the case of `CN1CC(c2ccccc2)=Cc2c1ccc(N)c2N=N`, the growth inhibition is -13.3% in assay [1]; -29.2% in assay [2]; -0.3% in assay [3]; 15.6% in assay [4]; 12.8% in assay [5]; 0.15% in assay [6].

With `Cc1cc(O)cc2oc(=O)ccc12`, the growth inhibition in assay [1] was -34.4%; in assay [2] it was -23.4%; in assay [3] it was -9.9%; in assay [4], -11.7%; in assay [5], -11.7%; in assay [6] it was -15.2%.

Consider `Clc1ccc(/C=N/N2CCN(/N=C/c3ccc(Cl)cc3)CC2)cc1`, for which the growth inhibition in assay [1] was -3.1%; in assay [2], -10.3%; in assay [3], -0.2%; in assay [4], -5.35%; in assay [5], 13.2%; in assay [6] it was -15%.

As for `Cc1cc[n+](Cc2ccccc2Cl)c(C)c1`, the growth inhibition is 19% in assay [1]; 2.25% in assay [2]; 14% in assay [3]; -4.15% in assay [4]; 2.05% in assay [5]; 4.9% in assay [6].

Consider `C=CCCCCCCCCCCCCCCCCCC`, for which the growth inhibition in assay [1] is -3.55%; in assay [2], -3.8%; in assay [3] it was 2.8%; in assay [4], 5.9%; in assay [5], -5.3%; in assay [6], 6.2%.

Consider `CC(C)=CC1C(COCc2cc3c(cc2Br)OCO3)C1(C)C` (centres undefined), for which the growth inhibition is -12.3% in assay [1]; -9.45% in assay [2]; 3% in assay [3]; -34.2% in assay [4]; -7.05% in assay [5]; -3.95% in assay [6].

Regarding `Cc1nc(C(N)=O)c(=O)[nH]c1C`, the growth inhibition was 2.25% in assay [1]; 2.3% in assay [2]; 8% in assay [3]; -22.9% in assay [4]; 2.65% in assay [5]; 13.7% in assay [6].

In the case of `CCCc1c(C)nc2scc(-c3ccccc3)n2c1=O`, the growth inhibition in assay [1] was 38.7%; in assay [2], 16.5%; in assay [3] it was 55.1%; in assay [4], 37.4%; in assay [5], 39.4%; in assay [6], 34%.

Consider `CC1(C)OC2C(COC(=O)c3ccc([N+](=O)[O-])cc3)OC(NC(=O)N(CCCl)N=O)C2O1` (centres undefined), for which the growth inhibition is -34.4% in assay [1]; -21.2% in assay [2]; -20.9% in assay [3]; -11.2% in assay [4]; -36.5% in assay [5]; 81.5% (active) in assay [6].

As for `Nc1nc2c(C(=O)N3CCCC3)nnn2c2cccc(Cl)c12`, the growth inhibition is -4.45% in assay [1]; -11.7% in assay [2]; 17% in assay [3]; 18.3% in assay [4]; 9.9% in assay [5]; 0.05% in assay [6].

For `CC(=O)Nc1ccc(S(=O)(=O)Nc2c(-c3ccccc3)[nH]c(C)c2C(C)=O)cc1`, the growth inhibition in assay [1] is 1.65%; in assay [2], 7.85%; in assay [3], -10.3%; in assay [4], -0.65%; in assay [5], 1.65%; in assay [6], 13.8%.

With `O=C(O)c1ccc(S(=O)(=O)c2cccc(Cl)c2)cc1`, the growth inhibition in assay [1] is 0.85%; in assay [2] it was 7.8%; in assay [3], 8.65%; in assay [4], -18.7%; in assay [5] it was -16.1%; in assay [6] it was 6.45%.

Take `Nc1n[nH]c(=S)s1`: the growth inhibition in assay [1] is 6.8%; in assay [2] it was -12.1%; in assay [3], 7.35%; in assay [4], -8.7%; in assay [5], -12.3%; in assay [6] it was 3.55%.

Take `O=C1OC2(CC1n1cnc3ccccc3c1=O)C(=O)Nc1ccccc12` (centres undefined): the growth inhibition in assay [1] was 4.3%; in assay [2], -21.2%; in assay [3], 8.5%; in assay [4], 8.3%; in assay [5], -1.15%; in assay [6], 11.2%.

Consider `OC(c1nc2ccccc2s1)(C(F)(F)F)C(F)(F)F`, for which the growth inhibition in assay [1] is -14.2%; in assay [2], -20.1%; in assay [3], -9.5%; in assay [4], 18.4%; in assay [5], -13%; in assay [6], 38.4%.

With `COC(=O)/C(C)=C/C=C/C(OC)C(OC(N)=O)/C(C)=C/C(C)C(O)C(CC(C)CC1=C(N)C(=O)C=C(N)C1=O)OC` (centres undefined), the growth inhibition in assay [1] was 9.4%; in assay [2], 10.3%; in assay [3] it was -6.8%; in assay [4], 46.9%; in assay [5], 5.9%; in assay [6], -18%.

With `C=C1CC(OC(=O)c2ccc([N+](=O)[O-])cc2)C1`, the growth inhibition is 1.5% in assay [1]; -16.6% in assay [2]; -16.5% in assay [3]; -8.65% in assay [4]; 3.7% in assay [5]; -8.5% in assay [6].

For `N#CC1NCNC1N` (centres undefined), the growth inhibition in assay [1] is 0.2%; in assay [2] it was 0.65%; in assay [3], -6.6%; in assay [4] it was 1.15%; in assay [5], -1.25%; in assay [6], -16.8%.

As for `CCCCS(=O)(=O)CCCCCCl`, the growth inhibition in assay [1] is 1.55%; in assay [2], -2.95%; in assay [3] it was -6.25%; in assay [4], -13.5%; in assay [5], -6.45%; in assay [6] it was 9.55%.

`COc1ccc(C(=O)N2CCCCC2)cc1`: the growth inhibition is -31.1% in assay [1]; -15.8% in assay [2]; -3.8% in assay [3]; -26.6% in assay [4]; -0.9% in assay [5]; -12.2% in assay [6].

Consider `CN(C)Cc1ccc(-c2cc3onc(-c4ccccc4)c3c(=O)n2C)cc1`, for which the growth inhibition in assay [1] was -22.9%; in assay [2], -13.1%; in assay [3] it was -29.5%; in assay [4] it was -8.4%; in assay [5] it was -28%; in assay [6], 2.5%.

Regarding `COc1ccc(C(=O)N/N=C/c2ccccc2OC)cc1`, the growth inhibition in assay [1] was -3.1%; in assay [2] it was 31%; in assay [3] it was 25.4%; in assay [4], -10.6%; in assay [5] it was 27.9%; in assay [6], 32%.

In the case of `C/C(=N\N=C(N)N)c1ccc(NC(=S)Nc2ccccc2)cc1`, the growth inhibition in assay [1] was 5.4%; in assay [2], 3.85%; in assay [3], 26.2%; in assay [4] it was -19.9%; in assay [5] it was 3.5%; in assay [6] it was 9.5%.

Turning to `CCO/C(O)=C(/C#N)C(=O)NC1=NCCCCC1`, the growth inhibition is 6.15% in assay [1]; 8.25% in assay [2]; 4.75% in assay [3]; -43% in assay [4]; 4.65% in assay [5]; 16.4% in assay [6].
